Experimental data published in ChEMBL document CHEMBL4513146, “CO-ADD screening of Karazin Kharkiv National University (Ukraine) compounds”.
Entries with a potency or affinity are not part of this list.

Each compound was assayed on Cryptococcus neoformans. Details: Concentration 32 ug.mL-1; ASSAY_TEST Inhibition of Fungal Growth; detection method Resazurin; Absorption (OD600-OD570); plate type 384well; NBS; CORNING #3640.
`O=C(Cn1nc2ccc(-c3ccc(Cl)cc3)nn2c1=O)NC1CCCC1` gave an Inhibition of -13.05%. In the case of `CC(C)Cc1ccc(S(=O)(=O)Nc2ccc3nncn3n2)cc1`, the Inhibition is reported as -3.84%. Work on `Cc1[nH]c2ccccc2c1C(=O)CSc1nnc2c(=O)n(-c3ccc(Br)cc3)ccn12` yielded an Inhibition of -12.52%. `O=S(=O)(c1ccc2nncn2c1)N(Cc1cc(F)cc(F)c1)c1cc(F)cc(F)c1` was tested, and the Inhibition was -3.18%. `O=c1c2sccc2n2c(=O)n(Cc3ccccc3F)nc2n1Cc1cccs1` gave an Inhibition of -22.09%. `COc1cc(-c2nnc3c(=O)n(Cc4ccc(Cl)cc4)ccn23)cc(OC)c1OC` showed an Inhibition of -21.41%. For `COc1cccc(Sc2nc3ccccc3n3c(=O)n(CC(=O)Nc4cccc(F)c4)nc23)c1`, the Inhibition was -25.49%. `Cc1c(Cl)cccc1-n1ccn2c(=O)n(Cc3cccc(F)c3)nc2c1=O` was tested, and the Inhibition was -17.54%. With `Cn1c(=O)c2ccc(C(=O)NC3CCCC3)cc2n2c(SCc3c(F)cccc3Cl)nnc12` the Inhibition was -23.81%. Work on `COc1ccccc1NC(=O)Cn1nc2c3cc(-c4ccc(Cl)cc4)nn3ccn2c1=O` yielded an Inhibition of -18.6%. With `Cc1cc2nn(CC(=O)Nc3ccccc3C)c(=O)n2c(Nc2ccc(F)c(C)c2)n1` the Inhibition was -6.31%. In the case of `O=c1n(Cc2nc(-c3ccc(Cl)cc3)no2)nc2ccc(-c3ccccc3)nn12`, the Inhibition is reported as -20.52%. In the case of `NC(=O)Cn1nc2n(CCC(=O)NC3CCCCC3)c(=O)c3ccccc3n2c1=O`, the Inhibition is reported as -26.54%. Work on `Cc1ccc(-c2ccc3nn(CC(=O)Nc4ccccc4)c(=O)n3n2)cc1C` yielded an Inhibition of -10.8%.
